Results from PubChem BioAssay (NCATS).
Results filed as inconclusive are left out. Calls of active or inactive are those of the source. Unless noted, calls follow the shape of the dose curve; as a rule, active = well fitted curve in the direction sought with a large enough effect; inconclusive = small, poorly fitted or top-dose-only effect, or another doubt; inactive = no such curve, though single readings can be large; an effect the other way counts as inactive or inconclusive.

Legend:
[1] = qHTS Assay for Identification of Small Molecule Agonists for Thrombopoietin (TPO) Signaling Pathway (AID 917)
In short: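 Human TPO receptor–transfected Ba/F3 cells (murine, IL-3-dependent) in IL-3-deficient medium; compounds plus TPO at EC50, 26 pM final; 24 hrs, 37 C; GpIIb-luciferase luminescence after 10 min RT detection.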

[2] = target: Muscarinic acetylcholine receptor M1 (Rattus norvegicus) (UniProt P08482); experiment: qHTS Assay for Antagonists of Acetylcholine Muscarinic M1 Receptor: Measurement of IP-One Response (AID 944); also: nearly all actives have a fitted effect of over 75% in size
In short: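 Antagonist mode with rat M1 receptor transfected into CHO cells. Compound is added first for 10 min, carbachol at its EC80 follows for 30 min, and lysis reagents then allow TR-FRET detection of accumulated IP1.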

[3] = target: Pyruvate kinase (Leishmania mexicana) (UniProt Q27686); experiment: qHTS Validation Assay for Inhibitors of Leishmania Mexicana Pyruvate Kinase (AID 945)
In short: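 LmPYK E451W 0.2 nM; 0.5 mM PEP, 0.1 mM ADP, 7 mM MgCl2, 50 mM KCl, imidazole pH 7.2, 0.01% Tween 20, 0.05% BSA; 1 h RT; PKLight luminescence; DMSO-normalized.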

[4] = target: Pyruvate kinase PKM (Homo sapiens) (UniProt P14618); experiment: qHTS Assay for Activators of Human Muscle Pyruvate Kinase (AID 954; active = well fitted curve in the direction sought with a large enough effect, not every such curve was filed as active)
In short: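 ATP production by PKM2 detected via luciferase luminescence after 1 h room-temperature reaction (0.1 nM enzyme, PEP at Km 0.5 mM, ADP 0.1 mM, pH 7.2 imidazole buffer). Inhibition scaled to no-enzyme control; activation referenced to 0.3 nM enzyme wells.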

[5] = target: alpha-glucosidase (Oryza sativa, rice) (UniProt Q653V4); experiment: Counterscreen for Glucocerebrosidase Inhibitors: qHTS Assay for Rice alpha-Glucosidase at pH 5.0 (AID 997)
In short: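 Endpoint fluorogenic assay at pH 5.0: compounds (0.7 nM to 77 uM) titrated against 4 nM rice enzyme and 400 uM 4-MU-alpha-glucoside for 20 min at room temperature; NaOH/glycine stop, read ex 365/em 440 nm, Hill-fitted AC50.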

[6] = target: Rap guanine nucleotide exchange factor 3 (Homo sapiens) (UniProt O95398); experiment: Confirmatory qHTS for antagonist of cAMP-regulated guanine nucleotide exchange factor 3 (EPAC1) (AID 1645880); also: nearly all actives have a fitted effect of over 55% in size
In short: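 Released BODIPY-GDP fluoresces less than Rap1-bound BODIPY-GDP; the signal is followed at 480/540 nm at 5-min intervals over 30 min, after 5 min at room temperature. Reactions contain 100 nM EPAC1, 250 nM RAP1B-BODIPY-GDP and 50 uM GDP; results are normalized to ATA and DMSO.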

[7] = target: Rap guanine nucleotide exchange factor 4 (Homo sapiens) (UniProt Q8WZA2); experiment: Confirmatory qHTS for agonist of cAMP-regulated guanine nucleotide exchange factor 4 (EPAC2) (AID 1645884);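 also: nucleotide exchange releases bodipy-GDP from Rap1 and this lowers its fluorescence; nearly all actives have a fitted effect of over 65% in size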
[8] = target: Rap guanine nucleotide exchange factor 4 (Homo sapiens) (UniProt Q8WZA2); experiment: Confirmatory qHTS for antagonist of cAMP-regulated guanine nucleotide exchange factor 4 (EPAC2) (AID 1645885); also: nearly all actives have a fitted effect of over 25% in size; also: potency is read from the fitted curve at half-maximal effect
[9] = target: Glutathione peroxidase 1 (Homo sapiens) (UniProt P07203); experiment: Primary qHTS Assay for Inhibitors of Recombinant Selenoprotein Glutathione Peroxidase 1 (GPX1) (AID 1845191); also: nearly all actives have a fitted effect of over 65% in size
In short: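 NADPH consumption tracked by fluorescence at 340/450 nm between t=0 and t=15 min, room temperature. Final mix: 10 nM GPX1, 100 nM glutathione reductase, 1 mM GSH, 0.5 mM NADPH, 0.5 mM cumene hydroperoxide, 0.01% BSA; 30 min compound–enzyme preincubation.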

[10] = target: Phospholipid hydroperoxide glutathione peroxidase GPX4 (Homo sapiens) (UniProt P36969); experiment: Primary qHTS Assay for Inhibitors of Recombinant Selenoprotein Glutathione Peroxidase 4 (GPX4) (AID 1845192); settings: outcome: dose series up to 50 µM unless noted; also: nearly all actives have a fitted effect of over 65% in size
In short: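 NADPH consumption followed by fluorescence at 340/450 nm, t=0 and after 15 min at room temperature. Reaction started with cumene hydroperoxide (0.5 mM final) after 30 min compound–GPX4 preincubation; final 200 nM GPX4, 100 nM GR, 1 mM GSH, 0.5 mM NADPH.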

[11] = target: Alpha-galactosidase A (Homo sapiens) (UniProt P06280); experiment: Counterscreen for Glucocerebrosidase Inhibitors: qHTS Assay for Human alpha-Galactosidase at pH 4.5 (AID 992)
In short: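 Fluorogenic 1536-well qHTS at pH 4.5 (citrate, Tween-20): 2 nM enzyme, 80 uM 4-MU-alpha-galactoside, 20 min room temperature, NaOH/glycine stop. Titration 0.7 nM to 77 uM, data normalized to no-enzyme and full-activity controls, Hill-fitted AC50.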

[12] = target: Muscarinic acetylcholine receptor M1 (Rattus norvegicus) (UniProt P08482); experiment: qHTS Assay for Antagonists of Acetylcholine Muscarinic M1 Receptor: Kinetic Measurement of Intracellular Calcium Response (AID 943);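 also: Fluo-4 calcium signal as peak divided by basal fluorescence over 4 min; series mostly up to about 35 µM; nearly all actives have a fitted effect of over 75% in size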
In short: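 Antagonism is measured as inhibition of the carbachol-evoked calcium rise in CHO cells transfected with rat M1. Cells are dye-loaded, exposed to compound for 10 min, then stimulated with 100 nM carbachol (EC80).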

[13] = Primary qHTS for inhibitors of nuclear receptor binding SET domain protein 2 (NSD2) in an isogenic RCH-ACV NSD2 p.E1099K mutant (9B) (AID 1645876); also: potency is read from the fitted curve at half-maximal effect; nearly all actives have a fitted effect of over 70% in size
[14] = Primary qHTS for inhibitors of nuclear receptor binding SET domain protein 2 (NSD2) in an RCH-ACV wild type WT cells (2C) (AID 1645877); also: potency is read from the fitted curve at half-maximal effect; nearly all actives have a fitted effect of over 70% in size
[15] = NCATS anti-infectives library activity on HEK293 viability as a counter-qHTS vs the C. elegans viability qHTS (AID 1745854);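 also: HEK293 cells exposed to compounds for 24 hr before the viability read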
In short: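 Counter-screen for cytotoxicity: HEK293, 24 hr, 37C, compounds up to 41.7 uM final (a dilution series, 1:5). Readout CellTiter-Glo luminescence, 10 min RT. Digitonin control, 83.3 uM final.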

[16] = target: Luciferin 4-monooxygenase (Photinus pyralis) (UniProt P08659); experiment: Biochemical firefly luciferase enzyme assay for NPC (AID 624030);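 also: purified P. pyralis luciferase at 10 nM with luciferin and ATP substrate; series mostly up to about 59 µM; nearly all actives have a fitted effect of over 70% in size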
In short: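 Direct inhibition of firefly luciferase enzyme (10 nM final, 50 mM Tris Acetate) assessed by luminescence within 5 minutes. Percent activity scaled between DMSO and PTC124 positive control, with concentration-effect curves classified by fit quality and response.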

Measured: Potency

Glutathione peroxidase 1 (Homo sapiens), sequence (P07203 whole entry, looked up): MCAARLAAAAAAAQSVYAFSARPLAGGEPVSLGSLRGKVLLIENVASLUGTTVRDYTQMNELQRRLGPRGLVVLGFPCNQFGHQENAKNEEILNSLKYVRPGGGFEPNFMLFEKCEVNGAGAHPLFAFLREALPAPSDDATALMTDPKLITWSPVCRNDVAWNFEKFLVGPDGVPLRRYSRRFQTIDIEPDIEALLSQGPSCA
Rap guanine nucleotide exchange factor 4 (Homo sapiens), sequence (Q8WZA2 whole entry, looked up): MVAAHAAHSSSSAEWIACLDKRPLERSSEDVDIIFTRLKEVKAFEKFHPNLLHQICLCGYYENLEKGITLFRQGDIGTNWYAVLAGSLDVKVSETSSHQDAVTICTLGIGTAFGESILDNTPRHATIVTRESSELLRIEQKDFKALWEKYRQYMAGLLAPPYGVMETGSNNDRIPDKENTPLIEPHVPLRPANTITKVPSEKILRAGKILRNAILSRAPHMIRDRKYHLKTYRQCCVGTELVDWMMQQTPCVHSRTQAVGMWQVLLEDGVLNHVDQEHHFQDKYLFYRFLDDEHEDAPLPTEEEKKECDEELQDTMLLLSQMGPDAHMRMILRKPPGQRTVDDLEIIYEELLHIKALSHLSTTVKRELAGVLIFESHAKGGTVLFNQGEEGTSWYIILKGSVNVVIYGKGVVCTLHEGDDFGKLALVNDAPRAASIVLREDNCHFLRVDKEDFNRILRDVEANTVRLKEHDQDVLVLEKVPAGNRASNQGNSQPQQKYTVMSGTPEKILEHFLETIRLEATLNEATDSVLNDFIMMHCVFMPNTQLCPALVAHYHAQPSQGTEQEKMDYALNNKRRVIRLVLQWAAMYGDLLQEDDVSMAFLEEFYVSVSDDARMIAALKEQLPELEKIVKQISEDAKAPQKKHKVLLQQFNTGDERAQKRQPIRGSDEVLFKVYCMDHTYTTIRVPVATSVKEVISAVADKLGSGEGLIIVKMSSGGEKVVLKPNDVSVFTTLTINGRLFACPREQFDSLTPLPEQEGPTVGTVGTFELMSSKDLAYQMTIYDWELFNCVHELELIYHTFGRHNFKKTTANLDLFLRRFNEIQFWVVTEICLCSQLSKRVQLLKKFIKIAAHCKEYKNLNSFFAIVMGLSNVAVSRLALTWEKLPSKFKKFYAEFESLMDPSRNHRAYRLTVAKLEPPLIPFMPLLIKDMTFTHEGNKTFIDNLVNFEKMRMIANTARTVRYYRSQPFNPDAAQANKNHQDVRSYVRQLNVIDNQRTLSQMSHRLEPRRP
Pyruvate kinase PKM (Homo sapiens), sequence (P14618 whole entry, looked up): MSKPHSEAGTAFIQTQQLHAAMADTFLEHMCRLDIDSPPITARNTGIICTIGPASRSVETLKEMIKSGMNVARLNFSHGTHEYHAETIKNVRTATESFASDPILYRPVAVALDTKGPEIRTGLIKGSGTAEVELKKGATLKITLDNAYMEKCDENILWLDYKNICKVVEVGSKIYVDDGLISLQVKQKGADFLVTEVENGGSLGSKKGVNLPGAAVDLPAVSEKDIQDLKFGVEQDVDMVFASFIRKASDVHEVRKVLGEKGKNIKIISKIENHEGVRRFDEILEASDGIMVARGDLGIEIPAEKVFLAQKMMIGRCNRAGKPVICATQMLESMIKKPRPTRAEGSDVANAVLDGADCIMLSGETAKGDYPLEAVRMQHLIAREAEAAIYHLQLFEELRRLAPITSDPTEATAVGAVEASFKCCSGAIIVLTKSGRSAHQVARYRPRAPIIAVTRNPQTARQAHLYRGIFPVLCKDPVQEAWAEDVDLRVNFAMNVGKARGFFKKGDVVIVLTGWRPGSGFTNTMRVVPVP
Muscarinic acetylcholine receptor M1 (Rattus norvegicus), sequence (P08482 whole entry, looked up): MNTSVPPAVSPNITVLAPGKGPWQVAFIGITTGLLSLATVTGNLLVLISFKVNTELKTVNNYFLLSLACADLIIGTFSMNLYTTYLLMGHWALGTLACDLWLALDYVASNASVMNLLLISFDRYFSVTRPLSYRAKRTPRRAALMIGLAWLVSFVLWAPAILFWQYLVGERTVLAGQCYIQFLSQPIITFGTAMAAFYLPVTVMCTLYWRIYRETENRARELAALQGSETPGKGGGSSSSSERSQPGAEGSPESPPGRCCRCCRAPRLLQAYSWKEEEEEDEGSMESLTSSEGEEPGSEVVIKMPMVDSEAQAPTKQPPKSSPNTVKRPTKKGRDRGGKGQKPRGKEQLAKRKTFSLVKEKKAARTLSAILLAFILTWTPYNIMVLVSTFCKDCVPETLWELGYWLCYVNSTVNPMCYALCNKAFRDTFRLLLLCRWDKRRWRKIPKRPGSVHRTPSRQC
Phospholipid hydroperoxide glutathione peroxidase GPX4 (Homo sapiens), sequence (P36969 whole entry, looked up): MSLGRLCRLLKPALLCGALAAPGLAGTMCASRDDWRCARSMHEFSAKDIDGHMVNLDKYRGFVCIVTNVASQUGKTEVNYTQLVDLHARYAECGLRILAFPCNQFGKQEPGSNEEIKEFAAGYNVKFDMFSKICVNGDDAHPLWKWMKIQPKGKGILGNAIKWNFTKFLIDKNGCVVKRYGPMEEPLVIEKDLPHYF
Alpha-galactosidase A (Homo sapiens), sequence (P06280 whole entry, looked up): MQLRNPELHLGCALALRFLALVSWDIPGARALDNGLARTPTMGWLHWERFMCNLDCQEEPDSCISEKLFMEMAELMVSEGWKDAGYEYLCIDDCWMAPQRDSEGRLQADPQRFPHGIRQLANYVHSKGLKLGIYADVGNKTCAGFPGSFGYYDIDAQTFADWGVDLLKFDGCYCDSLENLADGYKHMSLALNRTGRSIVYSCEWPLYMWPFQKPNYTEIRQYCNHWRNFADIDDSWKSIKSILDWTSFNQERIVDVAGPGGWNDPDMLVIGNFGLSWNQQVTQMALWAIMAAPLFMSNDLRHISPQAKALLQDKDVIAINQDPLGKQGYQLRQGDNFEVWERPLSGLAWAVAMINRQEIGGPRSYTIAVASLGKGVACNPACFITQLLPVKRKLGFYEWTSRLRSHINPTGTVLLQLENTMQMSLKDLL
Rap guanine nucleotide exchange factor 3 (Homo sapiens), sequence (O95398 whole entry, looked up): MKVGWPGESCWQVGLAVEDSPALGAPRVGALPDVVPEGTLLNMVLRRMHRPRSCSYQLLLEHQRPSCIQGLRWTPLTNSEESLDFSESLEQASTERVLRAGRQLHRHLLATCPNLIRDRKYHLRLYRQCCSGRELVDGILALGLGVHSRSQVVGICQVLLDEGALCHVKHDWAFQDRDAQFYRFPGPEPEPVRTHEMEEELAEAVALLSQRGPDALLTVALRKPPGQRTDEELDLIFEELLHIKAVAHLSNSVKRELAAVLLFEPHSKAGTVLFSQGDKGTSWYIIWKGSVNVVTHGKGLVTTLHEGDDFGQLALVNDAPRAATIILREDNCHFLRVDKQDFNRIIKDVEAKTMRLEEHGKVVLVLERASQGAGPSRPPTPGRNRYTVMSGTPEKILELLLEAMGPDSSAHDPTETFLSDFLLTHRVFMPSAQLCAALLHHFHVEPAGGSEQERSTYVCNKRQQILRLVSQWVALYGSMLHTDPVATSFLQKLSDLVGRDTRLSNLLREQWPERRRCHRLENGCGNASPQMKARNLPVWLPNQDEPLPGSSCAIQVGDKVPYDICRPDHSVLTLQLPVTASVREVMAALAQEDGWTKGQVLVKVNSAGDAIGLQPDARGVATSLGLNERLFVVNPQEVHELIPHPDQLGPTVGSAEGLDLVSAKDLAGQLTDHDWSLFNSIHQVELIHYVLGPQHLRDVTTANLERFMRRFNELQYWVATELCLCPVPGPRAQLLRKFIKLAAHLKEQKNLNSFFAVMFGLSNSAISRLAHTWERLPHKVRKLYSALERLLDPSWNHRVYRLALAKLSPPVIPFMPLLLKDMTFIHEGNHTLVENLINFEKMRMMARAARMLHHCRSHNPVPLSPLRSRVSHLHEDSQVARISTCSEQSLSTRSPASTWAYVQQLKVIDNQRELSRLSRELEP
Pyruvate kinase (Leishmania mexicana), sequence (Q27686 2-499 E452W): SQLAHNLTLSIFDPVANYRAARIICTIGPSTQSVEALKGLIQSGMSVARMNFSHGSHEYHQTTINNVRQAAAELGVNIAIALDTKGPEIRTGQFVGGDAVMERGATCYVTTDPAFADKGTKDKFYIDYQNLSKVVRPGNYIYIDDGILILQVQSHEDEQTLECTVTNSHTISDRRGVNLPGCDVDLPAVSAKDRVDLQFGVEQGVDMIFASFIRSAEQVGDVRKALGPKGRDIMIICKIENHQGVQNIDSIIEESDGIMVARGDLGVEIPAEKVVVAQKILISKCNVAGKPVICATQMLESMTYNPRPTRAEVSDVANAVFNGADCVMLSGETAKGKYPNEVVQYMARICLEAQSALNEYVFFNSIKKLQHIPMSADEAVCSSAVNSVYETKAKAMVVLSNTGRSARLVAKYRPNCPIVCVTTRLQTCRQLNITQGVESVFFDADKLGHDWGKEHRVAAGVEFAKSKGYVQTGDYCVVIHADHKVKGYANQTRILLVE
Luciferin 4-monooxygenase (Photinus pyralis), sequence (P08659 whole entry, looked up): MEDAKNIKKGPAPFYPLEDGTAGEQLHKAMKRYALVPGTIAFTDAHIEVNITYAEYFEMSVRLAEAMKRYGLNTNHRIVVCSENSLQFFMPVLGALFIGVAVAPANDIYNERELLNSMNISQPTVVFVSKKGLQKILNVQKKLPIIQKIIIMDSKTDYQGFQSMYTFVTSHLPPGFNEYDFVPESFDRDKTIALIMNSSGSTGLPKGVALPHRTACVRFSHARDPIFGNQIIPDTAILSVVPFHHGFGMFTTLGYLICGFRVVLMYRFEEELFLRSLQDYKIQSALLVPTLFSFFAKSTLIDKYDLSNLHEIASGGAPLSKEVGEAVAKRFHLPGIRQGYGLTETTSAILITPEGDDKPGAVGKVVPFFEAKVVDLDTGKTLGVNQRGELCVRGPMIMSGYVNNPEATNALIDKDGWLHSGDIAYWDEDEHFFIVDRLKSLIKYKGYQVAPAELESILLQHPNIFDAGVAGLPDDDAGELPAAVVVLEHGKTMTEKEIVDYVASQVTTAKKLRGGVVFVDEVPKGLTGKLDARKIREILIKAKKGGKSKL

CCn1ccnc1C[C@@H]1COc2ccccc2O1
inactive: [1] | [2] | [3] | [4] | [5] | [6] | [7]
active: [8] 17.5 µM

C[C@@H]1CCN=C(N)S1
inactive: [1] | [2] | [3] | [4] | [5]

Cc1sc(N)c(C(=O)c2cccc(C(F)(F)F)c2)c1C
inactive: [6] | [7]

N[C@H](Cc1ccccc1)C(=O)O
inactive: [9] | [10]

Fc1ccc(-c2nc3n(c2-c2ccncc2)CCS3)cc1
inactive: [9]

NC(N)=NN=Cc1c(Cl)cccc1Cl
inactive: [1] | [2] | [3] | [4] | [11] | [5]

COC(=O)C1=C(C)NC(C)=C([N+](=O)[O-])[C@@H]1c1ccccc1C(F)(F)F
active: [8] 35 µM
inactive: [7]

COC(=O)C1=C(C)NC(C)=C([N+](=O)[O-])[C@H]1c1ccccc1C(F)(F)F
active: [8] 39.3 µM
inactive: [1] | [12] | [2] | [3] | [4] | [11] | [5] | [7]

Cc1ccc(-c2nn(C(C)(C)C)c3ncnc(N)c23)cc1
inactive: [9]
active: [13] 7.31 µM | [14] 11.6 µM

COc1cc([C@@H]2c3cc4c(cc3C(O[C@@H]3O[C@@H]5CO[C@@H](c6cccs6)OC5[C@H](O)[C@H]3O)C3COC(=O)[C@@H]32)OCO4)cc(OC)c1O (stereo not given in full)
inactive: [9] | [10]

OCCOCCN1CCN(Cc2cccc(Oc3ccccc3)c2)CC1
inactive: [15]

CC[C@H](C)C(=O)O[C@H]1CCC=C2C=C[C@H](C)[C@H](CC[C@@H]3C[C@H](O)CC(=O)O3)[C@H]21
inactive: [1] | [3] | [4] | [11] | [5] | [6] | [7]

CC(C)(C)n1nc(-c2ccc(Cl)cc2)c2c(N)ncnc21
active: [13] 8.2 µM | [14] 16.4 µM
inactive: [9]

CN[C@@H]1[C@H](O)[C@H](O[C@@H]2[C@H](O)[C@@H](O[C@H]3O[C@H]([C@@H](C)NC)CC[C@H]3N)[C@@H](N)C[C@H]2N)OC[C@]1(C)O
inactive: [9] inactive [at 9.52 µM] | [10] inactive [at 9.73 µM]

COc1ccc2[nH]c(-c3ccccc3)c(CCNC(C)=O)c2c1
inactive: [6] | [7] | [8]

C[C@@H](/C=C\c1cccc(Oc2ccc(F)cc2)c1)N(O)C(N)=O
inactive: [1] | [12] | [2] | [3] | [4] | [5] | [6]
active: [8] 44.1 µM

CCOC(=O)[C@@]12C[C@@H]1/C(=N/O)c1ccccc1O2
inactive: [1] | [2] | [3] | [4] | [11] | [5] | [6] | [7] | [8]

COc1ccc2c(c1)c(CC(=O)N1CCOCC1)c(C)n2C(=O)c1ccc(Cl)cc1
inactive: [1] | [2] | [3] | [4] | [5]

N#CC(=C(/N)Sc1ccccc1N)/C(C#N)=C(\N)Sc1ccccc1N
inactive: [15]

OCc1cc([C@@H](O)CNCCCCCCOCCCCc2ccccc2)ccc1O
inactive: [16]
